In general, AC50 refers to the concentration giving half of the maximal activity seen.

Each structure is given as a SMILES string. Records with an inconclusive call do not appear. The source made the active and inactive calls. How the source made its calls: active means hit-call score of the fitted dose curve at least 0.9, where 1 is the maximum; inconclusive means response in the unintended direction; inactive means score below 0.9.

This passage reports AC50 results from PubChem BioAssay AID2284355 (EPA ToxCast).

For this assay, the system named is rainbow trout Retinoid X Receptor beta (RXRb). Briefly: ATG_rtRXRb_EcoTox2: Attagene TRANS-FACTORIAL EcoTox-2 HepG2 Assay for rainbow trout Retinoid X Receptor beta (RXRb). On the procedure: ATG_EcoTox2 is a cell-based, multiplexed assay created by modifying the existing Attagene TRANS-FACTORIAL system to include a panel of nuclear receptors from some or all the following species: human (Homo sapiens), african clawed frog (Xenopus laevis), rainbow trout (Oncorhynchus mykiss), japanese medaka (Oryzias latipes), and zebrafish (Danio rerio). The ECOTOX2-FACTORIAL format uses HepG2, a human liver cell line, with measurements taken at 24 hours after chemical dosing in a 24-well plate. ATG_rtRXRb_EcoTox2 is one of 29 assay components calculated in the ATG_EcoTox2 assay. It is designed to make measurements of mRNA induction, a form of inducible reporter, as detected with fluorescence intensity signals by Reverse transcription polymerase chain reaction (RT-PCR) and Capillary electrophoresis technology.The assay endpoint ATG_rtRXRb_EcoTox2 was analyzed in the positive analysis fitting direction relative to DMSO as the negative control and baseline of activity. Using a type of inducible reporter, measures of mRNA for gain-of-signal activity can be used to understand the reporter gene at the transcription factor-level as they relate to the gene RXRb. Furthermore, this assay endpoint can be referred to as a primary readout, because this assay has produced multiple assay endpoints where this one serves a reporter gene function. […]
For the compound `[Cl][Sn]([c]1ccccc1)([c]1ccccc1)[c]1ccccc1`, the AC50 was 0.119 µM (active).
